Counter-ions that a name gives are not always drawn. ± gives the standard deviation or the standard deviation of the averaged measurements.
System: Danio rerio Tg(wt1b:EGFP) embryo, pronephros
Assay: glomerular separation, fold change vs DMSO control; higher = glomeruli further apart (abnormal)
Details: 25 µM; exposure: 24-48 hpf
Summary of the method: (§1)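 Dechorionated Tg(wt1b:EGFP) zebrafish embryos were treated with 25 μM compound in 0.5% DMSO, in HEPES-buffered E3 with 0.003% PTU, from 24 to 48 hpf at 28.5°C. On maximum projections of dorsal pronephros images, 16 hand-placed reference points in Fiji gave distances and angles, and values more than 2 SD from the feature mean were left out. Results are fold changes over the mean of same-day DMSO-treated embryos.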

Structure (SMILES) | glomerular separation
N[C@H]1CONC1=O [(S)-(-)-Cycloserine] | 0.898 ± 0.5
CCN1CCN(C(=O)N[C@@H](C(=O)N[C@@H]2C(=O)N3[C@@H]2SC(C)(C)[C@@H]3C(=O)O)c2ccccc2)C(=O)C1=O [Piperacillin sodium salt] | 1.07 ± 0.47
CNCCCC12CCC(c3ccccc31)c1ccccc12 [Maprotiline hydrochloride] | 1.28 ± 0.49
NC[C@H]1O[C@H](O[C@H]2[C@H](O)[C@@H](O[C@H]3O[C@H](CO)[C@@H](O)[C@H](N)[C@H]3O)[C@H](N)C[C@@H]2N)[C@H](N)C[C@@H]1O [Tobramycin] | 1.49 ± 0.73
Nc1nc2c(ncn2COC(CO)CO)c(=O)[nH]1 [Ganciclovir] | 0.62 ± 0.26
CS(=O)(=O)c1ccc([C@@H](O)[C@@H](CO)NC(=O)C(Cl)Cl)cc1 [Thiamphenicol] | 0.938 ± 0.22
CN[C@@H]1[C@H](O[C@H]2[C@H](O[C@H]3[C@H](O)[C@@H](O)[C@H](N=C(N)N)[C@@H](O)[C@@H]3N=C(N)N)O[C@@H](C)[C@]2(O)C=O)O[C@@H](CO)[C@H](O)[C@H]1O [Streptomycin sulfate] | 0.691 ± 0.22
CC(=O)NS(=O)(=O)c1ccc(N)cc1 [Sulfacetamide sodic hydrate] | 0.937 ± 0.25
CCN(CC)CCOC(=O)C1(C2CCCCC2)CCCCC1 [Dicyclomine hydrochloride] | 1.3 ± 0.41
Clc1ccc(C(c2ccccc2Cl)C(Cl)Cl)cc1 (stereo not given) [Mitotane] | 0.566 ± 0.18
CN(Cc1cnc2nc(N)nc(N)c2n1)c1ccc(C(=O)N[C@@H](CCC(=O)O)C(=O)O)cc1 [Methotrexate] | 1.19 ± 0.59
C=CCN1CCCC1CNC(=O)c1cc2nn[nH]c2cc1OC (stereo not given) [Alizapride hydrochloride] | 1.18 ± 0.37

System: Danio rerio Tg(wt1b:EGFP) embryo, pronephros
Assay: glomerular width (mean of left and right), fold change vs DMSO control; higher = wider glomerulus
Details: 25 µM; exposure: 24-48 hpf
Summary of the method: as §1

Structure (SMILES) | glomerular width
CN1CCN(C2=Nc3ccccc3Oc3ccc(Cl)cc32)CC1 [Loxapine succinate] | 0.974 ± 0.014
Cn1c([N+](=O)[O-])cnc1COC(N)=O [Ronidazole] | 0.99 ± 0.011
CC(=O)Oc1ccccc1C(=O)Oc1ccccc1C(=O)O [Acetylsalicylsalicylic acid] | 0.971 ± 0.085
O=C(O)/C=C/c1ccc(Cn2ccnc2)cc1 [Ozagrel hydrochloride] | 1.01 ± 0.032
O=S(=O)(O)c1cc(O)ccc1O [Ethamsylate] | 0.89 ± 0.079
CCC(=O)O[C@@H](O[P@](=O)(CCCCc1ccccc1)CC(=O)N1C[C@H](C2CCCCC2)C[C@H]1C(=O)O)C(C)C [Fosinopril] | 1.01 ± 0.023
Nc1ccc(S(=O)(=O)c2ccc(N)cc2)cc1 [Dapsone] | 1.04 ± 0.077
CCCOc1ccc2[nH]c(NC(=O)OC)nc2c1 [Oxibendazol] | 0.505 ± 0.067
O=C(CCCCC(=O)Nc1c(I)cc(I)c(C(=O)O)c1I)Nc1c(I)cc(I)c(C(=O)O)c1I [Iodipamide] | 1.05 ± 0.076
CN1CC2c3ccccc3Oc3ccc(Cl)cc3C2C1 (stereo not given) [Asenapine maleate] | 0.991 ± 0.088
CN(C)CCC(c1ccc(Br)cc1)c1ccccn1 (stereo not given) [Brompheniramine maleate] | 1.04 ± 0.065
O=C1NCCN1c1ncc([N+](=O)[O-])s1 [Niridazole] | 0.867 ± 0.021
COc1ccc2cc(CCC(C)=O)ccc2c1 [Nabumetone] | 1 ± 0.011
Clc1ccc(C(Cn2ccnc2)OCc2csc3c(Cl)cccc23)c(Cl)c1 (stereo not given) [Sertaconazole nitrate] | 0.727 ± 0.039
C[C@@H](O)[C@H]1C(=O)N2C(C(=O)O)=C(SCCNC=N)C[C@H]12 [Imipenem] | 1.091 ± 0.01
CCCCNc1c(C(=O)OCC)c(C)nc2c1cnn2CC [Tracazolate hydrochloride] | 0.929 ± 0.072
CCCCNc1ccc(C(=O)OCCN(C)C)cc1 | 0.959 ± 0.096
CN(C)CCC(c1ccc(Cl)cc1)c1ccccn1 (stereo not given) [Chlorpheniramine maleate] | 1.04 ± 0.042
CCCCc1cc2ccccc2c(OCCN(C)C)n1 [Dimethisoquin hydrochloride] | 0.942 ± 0.065
CC1(C)O[C@@H]2[C@@H](CO[C@@]3(COS(N)(=O)=O)OC(C)(C)O[C@@H]23)O1 [Topiramate] | 1.086 ± 0.0046
Clc1ccc(Cn2c(CN3CCCC3)nc3ccccc32)cc1 [Clemizole hydrochloride] | 1.03 ± 0.036
Cn1c(NCCN(CCO)CCCc2ccc([N+](=O)[O-])cc2)cc(=O)n(C)c1=O [Nifekalant] | 0.965 ± 0.033
C#C[C@]1(OC(C)=O)CC[C@H]2[C@@H]3CCC4=CC(=NO)CC[C@@H]4[C@H]3CC[C@@]21CC (mixture of isomers) [Norgestimate] | 0.858 ± 0.059

From the supplement of paper PMC7366291
